# Measurements from the supplement of paper PMC9588786.
# ± gives the standard deviation of the averaged measurements.
# Tested on: HT-1080
# Test: relative cell viability with RSL3 co-treatment (fraction of control); higher = stronger protection from RSL3-induced ferroptosis (higher viability)
# Conditions: 10 µM
# 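Further: viability read as CCK-8 absorbance at 450 nm in cells co-exposed to the GPX4 inhibitor RSL3, relative to a 0.01% DMSO vehicle control.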
row,SMILES,relative cell viability
1,COc1ccc2c(Oc3ccc(NC(=O)c4c(C)n(CC(C)(C)O)n(-c5ccccc5)c4=O)nc3)ccnc2c1,0.76 ± 0.052
2,C[C@@H]1CN(CC(=O)Nc2ccc3c(c2)Cc2cccc(-c4cc(=O)cc(N5CCOCC5)o4)c2S3)C[C@H](C)O1,0.46 ± 0.11
3,Cc1csc(-c2nnc(Nc3ccc(Oc4ncccc4-c4ccnc(N)n4)cc3)c3ccccc23)c1,0.56 ± 0.087
4,C[C@@H](Oc1cc(-c2cnn(C3CCNCC3)c2)cnc1N)c1c(Cl)ccc(F)c1Cl,0.7 ± 0.026
5,"CC[C@H](CO)Nc1nc(NCc2ccccc2)c2ncn(C(C)C)c2n1 [Roscovitine (Seliciclib,CYC202)]",0.793 ± 0.12
6,CN1CCN(c2ccc(C(=O)Nc3n[nH]c4ccc(Cc5cc(F)cc(F)c5)cc34)c(NC3CCOCC3)c2)CC1 [Entrectinib (RXDX-101)],0.537 ± 0.045
7,Cc1cc(C(C)Nc2ccccc2)c2nc(N3CCOCC3)cc(=O)n2c1 (centres undefined),0.627 ± 0.059
8,COc1ccc(-c2ccc3ncc4c(c3c2)n(-c2ccc(N3CCNCC3)c(C(F)(F)F)c2)c(=O)n4C)cn1,0.29 ± 0.087
9,CC(C)N(CCC(=O)c1ccc2ccccc2c1)Cc1ccccc1,0.863 ± 0.12
10,O=C1Nc2ccccc2/C1=C1/Nc2ccccc2C1=O [Indirubin],0.75 ± 0.066
11,"C=CC(=O)Nc1cccc(Nc2nc(Nc3ccc(N4CCN(C(C)=O)CC4)cc3OC)ncc2C(F)(F)F)c1 [Rociletinib (CO-1686, AVL-301)]",0.573 ± 0.2
12,COc1cc2c(Oc3ccc4[nH]c(C)cc4c3F)ncnc2cc1OCCCN1CCCC1 [Cediranib (AZD2171)],0.283 ± 0.023
13,Cc1cc2c(F)c(Oc3ncnn4cc(OC[C@@H](C)O)c(C)c34)ccc2[nH]1,0.753 ± 0.078
14,CNc1nc(Nc2cnn([C@H]3CCN(C4COC4)C[C@@H]3F)c2Cl)ncc1C(F)(F)F,0.617 ± 0.032
15,NC(=O)c1ccc(N(C(N)=O)c2c(F)cccc2F)nc1-c1ccc(F)cc1F,0.733 ± 0.042
16,Nc1ccc(C(=O)Nc2cccc(-c3nc(N4CCOCC4)c4oc5ncccc5c4n3)c2)cn1,0.303 ± 0.067
17,Cc1nc(Nc2ncc(C(=O)Nc3c(C)cccc3Cl)s2)cc(N2CCN(CCO)CC2)n1 [Dasatinib],0.553 ± 0.091
18,CCN(CC)CCCCNc1ncc2cc(-c3cc(OC)cc(OC)c3)c(NC(=O)NC(C)(C)C)nc2n1,0.633 ± 0.14
19,COc1cc(-c2cc(-c3ccc(N4CCNCC4)cc3)cnc2C)cc(OC)c1OC,0.74 ± 0.075
20,CSc1cccc(Nc2ncc3cc(-c4c(Cl)cccc4Cl)c(=O)n(C)c3n2)c1,0.683 ± 0.1

row,SMILES,relative cell viability
1,COc1cc2ncnc(Nc3ccc(Cl)cc3F)c2cc1OC,0.757 ± 0.14
2,Nc1ncnc2c1c(-c1cnc3[nH]ccc3c1)nn2C1CCCC1,0.397 ± 0.092
3,c1cncc(CN2CCC(n3ncc4c(N5CCOCC5)nc(-c5ccc6[nH]ccc6c5)nc43)CC2)c1,0.347 ± 0.13
4,Cn1ncc(Cl)c1-c1cc(C(=O)N[C@H](CN)Cc2ccc(F)c(F)c2)oc1Cl,0.753 ± 0.07
5,CO[C@H]1CC[C@H](N2C(=O)CNc3ncc(-c4ccc(C(C)(C)O)nc4)nc32)CC1,0.733 ± 0.091
6,CCn1c(=O)c(-c2ccc(-c3cncs3)cc2Cl)cc2cnc(Nc3ccc(N4CCN(C)CC4)cc3)nc21,0.833 ± 0.032
7,COc1cc(OC)c(/C=C/S(=O)(=O)Cc2ccc(OC)c(NCC(=O)O)c2)c(OC)c1,0.7 ± 0.026
8,CC(C)CC(=O)Nc1n[nH]c2c1CN(C(=O)C1CCN(C)CC1)C2(C)C,0.78 ± 0.069
9,Cc1ccc(-n2nc(C(C)(C)C)cc2NC(=O)Nc2ccc(OCCN3CCOCC3)c3ccccc23)cc1 [Doramapimod (BIRB 796)],0.57 ± 0.03
10,O=c1[nH]nc(Sc2ncc([N+](=O)[O-])s2)n1-c1ccc2c(c1)OCCO2,0.533 ± 0.045
11,O=C(Nc1c[nH]nc1-c1nc2ccc(CN3CCOCC3)cc2[nH]1)NC1CC1,0.35 ± 0.14
12,NCC(=O)Nc1ccc(-n2nc(C(F)(F)F)cc2-c2ccc3c(ccc4ccccc43)c2)cc1,0.06 ± 0.056
13,CC(=O)Nc1cccc(-n2c(=O)n(C3CC3)c(=O)c3c(Nc4ccc(I)cc4F)n(C)c(=O)c(C)c32)c1,0.78 ± 0.052
14,COc1ccccc1-c1cc(Nc2cccc(CS(N)(=O)=O)c2)ncn1,0.613 ± 0.095
15,O=C1Nc2ccc(I)cc2/C1=C/c1cc(Br)c(O)c(Br)c1,0.573 ± 0.2
16,Cc1ccc(Nc2nccc(N(C)c3ccc4c(C)n(C)nc4c3)n2)cc1S(N)(=O)=O [Pazopanib],0.71 ± 0.12
17,C[C@@H](N)[C@H]1CC[C@H](C(=O)Nc2ccncc2)CC1,0.843 ± 0.032
18,COc1cc2ncnc(Nc3cccc(Cl)c3)c2cc1OC [AG-1478 (Tyrphostin AG-1478)],0.68 ± 0.2
19,C[C@@H](Oc1cc(-n2cnc3ccc(CN4CCN(C)CC4)cc32)sc1C(N)=O)c1ccccc1C(F)(F)F,0.573 ± 0.042
